CaV13 FRET inh = Disruptors of the CACNA1D IQ motif to Ca2+-dependent inactivation inhibitor domain association, primary screening, Förster resonance energy transfer in intact living …; HEK cells, CFP/YFP FRET ICDI-IQ, plate reader, 10 min; percent FRET-ratio fall versus neutral wells; inhibition, % at 12.3 µM; 340,000 tested, 0.098% active;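 active = mean replicate inhibition of at least 30% and at least 1% of replicates passing that level; inconclusive = only one of the two criteria is met; inactive = neither criterion is met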;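 note: 0% = median of the neutral control wells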
DENV2 CPE rescue = inhibitors of DENV2 cytopathic effect, primary screen, cell-based, plate reader, single concentration | DENV2-infected cells, cytopathic effect rescue | CPE inhibition, % at 9.99 µM | 350,000 tested, 1.7% active | AID 651640, 2012; in the data active = CPE inhibition above about 20%, passing the limit was not always enough; inconclusive = no clear call, values can overlap the other calls; tested in BHK-21 cells;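 note: 0% = median of neutral control wells and 100% = median of positive control wells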
PGC1a acetyl inh = inhibitors of PGC1a acetylation signal, primary screen, cell-based, U2OS, AlphaScreen, inhibitor mode; AlphaScreen anti-acetyl-lysine; with virally co-expressed GCN5 acetyltransferase; inhibition, % at 15.6 µM; 350,000 tested, 0.17% active; AID 651687, 2012;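 active = every replicate shows inhibition of at least 40%; inconclusive = mean inhibition at least 40% but some replicate below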;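 note: 0% = neutral control wells and 100% = positive control wells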
Ecoli rRNA inh = reduced GFP signal of wild-type E. coli, primary screen, bacterial rRNA inhibitor project, GFP/RFP fluorescence, OD600, single point. 350,000 tested, 1.6% active. E. coli WT GFP vs humanized-ribosome RFP mutants, 24 h; active compounds read low; DMSO median 0, no signal -100. AID 720706, 2013. GFP signal change (wild-type ribosome), % (test concentration not listed);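 active = significant combined selectivity score with lowered wild-type GFP, culture density cut under 30%, mutant RFP and density less affected; inactive = any of these conditions unmet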
ERAP1 inh = human ERAP1 aminopeptidase inhibitors, primary screen, biochemical, single point, plate reader | AID 652197, 2013 | 340,000 tested, 0.15% active | Endoplasmic reticulum aminopeptidase 1 (Homo sapiens), Q9NZ08 | inhibition, % at 10.7 µM | recombinant ERAP1, Leu-AMC fluorescence, 60 min;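 active = mean replicate inhibition of at least 30%, or all replicates individually reaching that 30% level; inactive = mean below 30% and not every replicate reaching it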;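 note: 0% = neutral control wells and 100% = L-leucinethiol positive control wells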
Target sequence (Q9NZ08 whole entry, looked up): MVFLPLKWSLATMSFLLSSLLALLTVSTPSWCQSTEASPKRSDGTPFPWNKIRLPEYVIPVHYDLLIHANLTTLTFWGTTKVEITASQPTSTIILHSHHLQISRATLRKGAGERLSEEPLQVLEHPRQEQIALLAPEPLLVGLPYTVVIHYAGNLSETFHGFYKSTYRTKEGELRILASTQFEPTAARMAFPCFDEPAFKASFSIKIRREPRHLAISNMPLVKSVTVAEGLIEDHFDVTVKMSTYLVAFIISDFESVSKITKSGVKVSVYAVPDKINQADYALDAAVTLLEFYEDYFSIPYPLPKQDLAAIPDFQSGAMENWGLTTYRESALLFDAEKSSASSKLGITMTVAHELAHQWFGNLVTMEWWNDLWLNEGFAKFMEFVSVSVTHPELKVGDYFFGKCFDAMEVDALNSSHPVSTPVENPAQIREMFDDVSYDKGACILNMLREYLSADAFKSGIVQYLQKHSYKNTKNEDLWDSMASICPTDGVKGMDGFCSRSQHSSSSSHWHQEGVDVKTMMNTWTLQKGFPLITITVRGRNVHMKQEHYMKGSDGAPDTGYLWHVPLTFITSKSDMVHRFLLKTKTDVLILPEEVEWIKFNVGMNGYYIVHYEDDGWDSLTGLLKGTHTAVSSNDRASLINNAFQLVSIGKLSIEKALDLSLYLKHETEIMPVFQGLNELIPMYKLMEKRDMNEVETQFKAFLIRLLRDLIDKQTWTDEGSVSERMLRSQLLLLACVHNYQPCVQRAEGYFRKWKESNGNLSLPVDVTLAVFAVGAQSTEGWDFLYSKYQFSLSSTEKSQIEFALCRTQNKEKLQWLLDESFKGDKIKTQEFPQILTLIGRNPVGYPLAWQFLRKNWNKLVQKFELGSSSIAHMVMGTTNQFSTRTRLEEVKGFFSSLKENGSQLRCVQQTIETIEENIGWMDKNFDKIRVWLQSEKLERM
INS-1E GSIS act = GLuc luminescence reporter in INS-1E cells, primary screen for activators of glucose-dependent secretion of insulin. INS-1E GLuc reporter insulin secretion, 2-3 h. activation, % at 16.6 µM. AID 743287, 2014. 370,000 tested, 0.61% active;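 active = lowest replicate activation of at least 40%, so every replicate reaches that level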;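 note: 0% = median of neutral control wells and 100% = median of IBMX positive control wells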
* hit, by the source's call; u = inconclusive; x = no result shown. The list is not random: actives were taken first. Their share in the collection is about 3.2%.

SMILES	CaV13 FRET inh	DENV2 CPE rescue	PGC1a acetyl inh	Ecoli rRNA inh	ERAP1 inh	INS-1E GSIS act
O=C1NC(=O)C(=Cc2ccc(OCC(=O)N3CCOCC3)cc2)C(=O)N1	-5	64*	x	12	0	-5
Cc1cccc(NP(=O)(Oc2ccccc2F)Oc2ccccc2F)c1C	-4	-1	x	-29*	0	-5
COC(=O)C1=C(c2c(C)noc2C)C[C@@H]2CC[C@H]1N2C(=O)NC1CCCCC1	-9	48*	-23	15	-1	9
CCCNC(=O)N1[C@@H]2c3ccc(-c4cccc(C(=O)N(C)C)c4)c(=O)n3C[C@H]1[C@H](CO)[C@H]2C(=O)O	x	-18	-1	4	1	10
O=C(C1CC1)N1C[C@@H]2N[C@H](C1)[C@@H]2c1ccc(-c2ccncc2)cc1	x	u	-15	8	-4	5
BrCC1C[n+]2c(SCc3ccccc3)nc3sc4c(c3c2O1)CCCC4 (stereo not given)	-2	0	2	-25	x	7
CC(C)CCCn1c(O)c(/C=C2/C=CC=N2)c(=O)[nH]c1=O	-5	x	x	x	x	53*
C=CCc1ccc2c(c1)OCO2	x	93*	x	6	0	12
CC(C)(O)/C=C/C(=O)[C@](C)(O)C1[C@H](O)C[C@@]2(C)C3CC=C4C(C[C@H](O)[C@@H](O)C4(C)C)[C@]3(C)C(=O)C[C@]12C (stereo not given in full)	x	x	65*	x	x	x
O=C(Cc1ccncc1)N1CCCCN2[C@H](CO)[C@@H](c3ccc(C#Cc4ccccc4F)cc3)[C@@H]2C1	x	-5	-3	-32	0	0
COC(=O)[C@H]1[C@H](CO)[C@H]2Cn3c(ccc(-c4cccnc4)c3=O)[C@@H]1N2S(=O)(=O)c1ccccc1F	x	7	x	1	0	4
CC12CC(c3ccccc3O1)C(C(=O)OCc1ccccc1)C(=O)N2 (stereo not given)	99*	x	2	x	x	x
O=c1[nH]cnc2nc(-c3ccc(N(CCCl)CCCl)cc3)[nH]c12	-6	2	17	2	0	58*
Cc1cc(Br)cn2c(CC(=O)N3CCCCC3)c(-c3ccc(F)cc3)nc12	-5	8	x	17	-3	54*
CCOc1ccccc1N=C1SCCCN1C	-5	x	97*	x	x	-3
CN1[C@@H]2CN(S(C)(=O)=O)C[C@H]1C2c1ccc(Br)cc1 (stereo not given in full)	x	x	x	2	x	-9
COc1cc2c3c(c1OC)-c1cc(O)ccc1CC3NCC2 (stereo not given)	1	x	4	x	x	x
O=c1c2ccccc2nc(/C=C/c2ccccc2)n1-c1ccccc1O	-4	-5	-36	-26	4	-3
C[n+]1ccc(-c2ccncc2)cc1	-6	x	6	6	31*	0
Cc1ccc2nc(-c3ccc(CN4CCC(n5c(=O)[nH]c6cc(Cl)ccc65)CC4)cc3)c(-c3ccccc3)nc2c1	-16	52*	x	x	-1	-39
c1ccc(-c2ccncc2)cc1	x	-1	0	11	1	-3
O=C(Cc1cccnc1)N1CCCCN2[C@H](C1)[C@H](c1ccc(/C=C/c3ccccc3)cc1)[C@@H]2CO	x	0	0	-52	5	-13
COC(=O)[C@@H]1[C@@H](CO)[C@@H]2Cn3c(ccc(-c4cccc(F)c4)c3=O)[C@H]1N2Cc1ccccc1	x	-5	x	-2	0	-6
CN1[C@@H]2CN(S(C)(=O)=O)C[C@H]1C2c1ccccc1 (stereo not given in full)	x	x	x	1	x	0
O=C(O)CCCc1ccc(N(CCCl)CCCl)cc1	-5	0	2	x	-5	9
SMILES	CaV13 FRET inh	DENV2 CPE rescue	PGC1a acetyl inh	Ecoli rRNA inh	ERAP1 inh	INS-1E GSIS act
O=C(Cc1ccccc1)N1CCCCN2[C@@H](CO)[C@H](c3ccc(C#Cc4ccccc4)cc3)[C@@H]2C1	x	9	-11	-55	-3	-22
CC=Cc1ccc2n(c1=O)C[C@@H]1[C@@H](CO)[C@H](C(=O)OC)[C@H]2N1CC1CCCCC1 (mixture of isomers)	x	-2	x	-3	-2	-5
COC(=O)[C@H]1[C@H](CO)[C@H]2Cn3c(ccc(C4=CCCCC4)c3=O)[C@@H]1N2Cc1ccccn1	x	1	x	-2	3	4
CN1CCN(C(=O)CN=[N+]=[N-])CC1	x	1	5	x	-3	x
C/C=C/c1ccc2c(c1)OCO2	x	20*	-7	8	-6	5
NC1=C([N+](=O)[O-])C(c2ccc3c(c2)OCO3)c2c(c3ccccc3oc2=O)O1 (stereo not given)	-4	-2	x	-29*	3	-6
Oc1cccc2nc3ccccc3nc12	x	111*	7	x	4	x
CC(=O)OC1CC2(O)C3CCC4CC(O)CCC4(C)C3CCC2(C)C1C1=CC(=O)OC1 (stereo not given)	-6	-13	65*	0	-1	-1
Oc1ccccc1CN(CCc1ccccc1)Cc1ccccc1	-3	0	-24	-26*	13	8
C[C@H](CO)N1C[C@H](C)[C@@H](CN(C)C(=O)Oc2cccc3ccccc23)OCc2cnnn2CCCC1=O	x	u	4	-2	-3	-1
CC1=CC(=C2C(=O)NC(=O)NC2=O)C=C(C(F)(F)F)N1Cc1ccccc1	-6	x	x	7	11	16
Nc1c(C(=O)NCCc2ccccc2)c2nc3ccccc3nc2n1CCN1CCOCC1	x	x	-15	x	x	x
CC(=O)O[C@H]1CCC2C3CC[C@H]4[C@@H](O)[C@H](O)CC[C@]4(C)C3CC[C@@]21C (stereo not given in full)	-6	-10	6	12	-2	11
C[C@H](CO)N1C[C@H](C)[C@H](CN(C)C(=O)Oc2cccc3ccccc23)OCc2cn(nn2)CCCC1=O	x	x	6	-1	x	14
O=C(Cc1c(-c2ccccc2)nc2ccc(Br)cn12)N1CCCC1	-9	10	x	7	7	3
CC(=O)O[C@H]1CCC2C3CCC4=CC(=O)CCC4=C3C=C[C@@]21C (stereo not given in full)	-4	-14	4	-18*	0	4
CC(C)(Cl)[N+](=O)[O-]	x	130*	-18	3	-5	8
CC(=O)c1ccc2c(c1)OCO2	x	4	-4	x	3	0
COc1cc2c(cc1OC)-c1c(OC)c(OC)cc3c1[C@H](C2)[N+](C)(C)CC3	-4	20	3	-25*	79*	-6
O=C(Cc1ccccn1)N1CCCCN2[C@H](CO)[C@H](c3ccc(-c4ccc(F)cc4)cc3)[C@H]2C1	x	-8	5	1	1	-7

High-throughput results as filed in PubChem BioAssay.
